Most compounds without a hit are left out; they make up all but 1.4% or so of the library.
MCL1 BIM primary = disrupts human MCL1 binding to BIM-BH3 peptide; GST-MCL1 / FITC-Bim-BH3 fluorescence polarization; inhibition, % at 10.9 µM; actives 0.68% (n = 320,000);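 active means inhibition above the mean inhibition of all tested compounds plus 3 SD, set per campaign, cut at about 40% in these data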;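 further: 0% = DMSO wells and 100% = unlabeled Bim-BH3 peptide control; higher means more loss of mP so more displacement of Bim peptide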
Target sequence (Q07820 whole entry, looked up): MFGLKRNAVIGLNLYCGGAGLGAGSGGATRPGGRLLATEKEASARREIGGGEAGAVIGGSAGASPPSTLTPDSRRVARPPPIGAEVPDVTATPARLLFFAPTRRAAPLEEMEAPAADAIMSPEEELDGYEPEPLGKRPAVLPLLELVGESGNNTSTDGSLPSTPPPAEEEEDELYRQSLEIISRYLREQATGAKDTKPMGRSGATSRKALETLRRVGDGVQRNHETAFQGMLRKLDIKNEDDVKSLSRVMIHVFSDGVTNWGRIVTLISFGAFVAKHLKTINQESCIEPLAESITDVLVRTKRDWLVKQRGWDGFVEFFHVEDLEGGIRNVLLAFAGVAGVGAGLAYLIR
EBV gp42 block = EBV gp42 inhibition; Q1HVG2; Fluorescence polarization binding assay, mP read-out; inhibition, % (tested at 21.74 µM); actives 0.42% (n = 220,000); AID 1085; in the data active means inhibition above about 50%
eLon inh = E. coli protease La inhibition | purified E. coli Lon protease, fluorescence polarization | inhibition, % at 7.94 µM | actives 0.42% (n = 360,000) | AID 602123; in the data active means inhibition above about 13%, passing the limit was not always enough;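 further: 0% = enzyme with probe and DMSO and 100% = no enzyme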
Bcl-xL primary = inhibitors of human Bcl-xL; Q07817; GST-Bcl-xL / FITC-Bim BH3 peptide fluorescence polarization; inhibition, % at 10.9 µM; actives 0.7% (n = 320,000);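 active means inhibition above the mean of all tested compounds plus 3 SD, cutoff set per campaign, cut at about 30% in these data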;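 further: 0% = DMSO wells and 100% = unlabeled Bim-BH3 peptide competitor; inhibitors lower millipolarization by displacing the labeled peptide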
Target sequence (Q07817 whole entry, looked up): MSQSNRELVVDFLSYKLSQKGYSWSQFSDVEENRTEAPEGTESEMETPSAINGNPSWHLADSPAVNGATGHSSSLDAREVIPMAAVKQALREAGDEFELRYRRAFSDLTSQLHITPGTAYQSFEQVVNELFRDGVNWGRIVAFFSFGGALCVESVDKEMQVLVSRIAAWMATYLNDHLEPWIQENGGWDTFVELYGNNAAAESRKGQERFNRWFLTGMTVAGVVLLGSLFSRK
MEX-5 binding = C. elegans MEX-5 TCR-2 RNA binding activity | AID 1832 | actives 0.38% (n = 300,000) | MEX-5/FITC-TCR2 RNA binding, fluorescence polarization; stronger effect = lower value | Q9XUB2 | activity score (negative = inhibition of binding), % at 10 µM;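 active means inhibition past about -25% in most replicates, and total fluorescence under double the plate's negative control median, limit read from the data; inconclusive means replicates evenly split on the limit, or fluorescence at least double controls; inactive means too little inhibition in most replicates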;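 further: 0% = DMSO and -100% = 5 µM competing unlabeled TCR2 RNA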
GLD-1 RNA inh = GLD-1-TGE RNA interaction inhibition (C. elegans). Q17339. purified GLD-1 + fluorescein TGE RNA, fluorescence polarization. inhibition, % at 5.96 µM. actives 0.44% (n = 320,000);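 active means percent inhibition above a per-plate cutoff, the plate mean of test compounds plus 3 SD, cut at about 30% in these data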;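 further: 0% = DMSO wells with GLD-1 and probe and 100% = wells lacking GLD-1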
Bcl-xL conf = Bcl-xL (human) inhibition, MCL1 counter-screen confirmation. actives 54% (n = 1,700). inhibition, % at 10.9 µM. GST-Bcl-xL / FITC-Bim BH3 peptide FP binding. shares compounds with MCL1 BIM primary. AID 2166;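 active means inhibition above a cutoff equal to the mean inhibition of all tested compounds plus 3 SD, cut at about 30% in these data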;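 further: 0% = DMSO wells and 100% = unlabeled Bim BH3 control peptide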
MCL1 inh confirm = confirmation of human MCL1 and BIM-BH3 interaction inhibitors | shares compounds with MCL1 BIM primary | GST-MCL1 / FITC-Bim-BH3 fluorescence polarization | inhibition, % at 10.9 µM | actives 61% (n = 1,700) | AID 2168;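 active means inhibition above the average of all tested compounds plus 3 SD, cut at about 40% in these data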;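 further: 0% = DMSO wells and 100% = unlabeled Bim-BH3 control peptide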
The depositor's hits bear a star; ? = inconclusive; . = no result given; + = active, no number.

SMILES	MCL1 BIM primary	EBV gp42 block	eLon inh	Bcl-xL primary	MEX-5 binding	GLD-1 RNA inh	Bcl-xL conf	MCL1 inh confirm
Cc1cc(C)n(-c2nc3ccccc3nc2Nc2ccc3[nH]c(=O)[nH]c3c2)n1	54*	-15	-7	79*	-3	65*	43*	36
Cn1c(C(=O)NCCCN2CCOCC2)cc2c(=O)n(C)c3ccccc3c21	1	4	-3	3	-42*	1	.	.
CCCCn1c(SCC(=O)NCc2ccco2)nc2cc(S(N)(=O)=O)ccc21	41*	-9	9	-8	2	-1	4	12
Cc1ccc(C)c(NC(=O)Nc2ccc3c(c2)OCO3)c1	1	.	-8	2	3	3	.	.
CC1Cc2ccccc2N1C(=O)C(C)n1cc(C(F)(F)F)cc(Cl)c1=O (stereo not given)	-3	.	-5	-1	.	9	.	.
COc1ccc(-c2cc(C(=O)OCc3ccccn3)c3ccccc3n2)cc1	3	.	-4	9	-1	4	.	.
CCN(CC)CCNC(=O)C(=O)Nc1cc2c3c(c1)CCC(=O)N3CCC2	8	.	-8	4	0	3	.	.
COc1cccc(C2C=C(c3ccc(Br)s3)Nc3ncnn32)c1OC (stereo not given)	32	13	-34	34*	-3	2	.	.
COc1ccc(NC(=O)CCl)cn1	111*	71*	.	105*	-60*	82*	84*	115*
CN(C)c1nc(-c2cn(CCC#N)c3ccccc23)cs1	69*	.	16	65*	-5	34*	34*	49*
Oc1ccc(/C=N/Nc2ccnc3cc(Cl)ccc23)c(O)c1O	54*	.	-27	19	0	-14	33*	38
O=c1c(-c2ccc([N+](=O)[O-])cc2)coc2c(O)c(O)ccc12	45*	-3	-3	26	-10	3	43*	63*
CCCCC1=CC2=C(c3ccco3)C(=O)C(C)(OC(=O)c3ccc(OC)cc3)C(=O)C2=CN1CCCOC(C)C (stereo not given)	65*	17	-2	63*	0	51*	72*	91*
CNC(=O)c1ccsc1NC(=O)CN1C(=O)CCC1=O	155*	-1	-1	144*	1	148*	14	10
CCOC(=O)c1c(/N=C/c2cccc([N+](=O)[O-])c2O)sc(C)c1C	55*	2	0	45*	-6	21	16	22
COc1ccc(C2C=C(c3ccccc3)Nc3nc(CCCO)nn32)cc1 (stereo not given)	30	18	.	30	.	15	.	.
Oc1ccc(/C=N\Nc2cc(N3CCOCC3)nc(N3CCOCC3)n2)c(O)c1	8	-22	7	5	-8	3	.	.
CC(=O)n1cc([C@H]2C=C(C(=O)N3CCN(Cc4ccccc4)CC3)O[C@@H](OCCCCO)C2)c2ccccc21	70*	-14	-8	7	1	-7	15	23
Cc1nnc(C)n1/N=C/c1ccc(-c2ccccc2Cl)o1	6	.	7	6	-6	2	.	.
Cc1noc(/C=C/N(C)C)c1S(=O)(=O)N1CCCC(C(=O)N2CCCCC2)C1 (stereo not given)	66*	-19	-5	72*	-1	32*	17	8
COc1ccc(NC(=O)Nc2cccs2)cn1	.	.	4	.	-5	.	.	.
Cc1ccc(OCC(=O)N/N=C/C=C/c2ccco2)cc1	40*	-18	-11	18	-2	9	55*	71*
N#Cc1cc(Oc2cccc3cccnc23)c(-n2nnc3ccccc32)cc1C#N	139*	12	13	143*	-3	44*	17	25
CSCc1ccc(C(=O)N2CCC(N3CCC(C(=O)NC(C)C)CC3)CC2)o1	-2	.	-5	4	-3	3	.	.
Cc1cc(C)c[n+](C2=C([O-])c3ccccc3C(=O)/C2=N\S(=O)(=O)c2cccs2)c1	10	-4	0	4	2	6	.	.
SMILES	MCL1 BIM primary	EBV gp42 block	eLon inh	Bcl-xL primary	MEX-5 binding	GLD-1 RNA inh	Bcl-xL conf	MCL1 inh confirm
O=C(NCc1ccc2c(c1)OCO2)c1cc2ccccc2o1	4	-8	2	4	0	4	.	.
CCCN(CC(=O)Nc1ccccc1C)C(=O)c1ccc(N2CCCC(C)C2)c([N+](=O)[O-])c1 (stereo not given)	.	.	-2	.	.	.	.	.
NC(=O)c1c(NC(=O)C2c3ccccc3Oc3ccccc32)sc2c1CCCCC2	-22	12	-76	1	-3	-14	.	.
CS(=O)(=O)Nc1nc2n(n1)C(c1ccccc1)C=C(c1ccc(Br)cc1)N2 (stereo not given)	181*	58*	99*	157*	-69*	157*	134*	164*
COC/C=C/C1=CC2=CC(=O)C(C)(OC(=O)c3cnc4ccccc4n3)C(=O)C2=CN1C(CO)CO (stereo not given)	13	0	-5	13	-2	9	.	.
Cc1ccc(C)c(S(=O)(=O)Nc2ccc3oc(C)c(C(=O)O)c3c2)c1	42*	.	-14	12	1	1	21	60*
O=C1c2ccccc2-c2onc3ccc(NCCCn4ccnc4)c1c23	+	-41	.	+	?	198*	181*	200*
O=C(CC1Nc2ccccc2NC1=O)NCCCN1CCCCCC1 (stereo not given)	9	-12	-1	6	2	-11	.	.
Cc1cc(C)n2c(=O)c3ccc(Cl)cc3nc2c1C#N	51*	-5	0	21	-3	7	6	-1
Cc1cc2ccccc2n1CCNC(=O)C1CCCCC1	7	0	14	3	-3	15	.	.
COc1cc(OC)cc(C(=O)NCCCCCCNC(=O)c2cc(OC)cc(OC)c2)c1	48*	.	5	44*	.	24	38*	49*
CCN1CCc2c(sc(N)c2C#N)C1	59*	-4	-30	58*	-8	-52	47*	40*
CCN(CC)c1ccc(C2Nc3cccc4cccc(c34)N2)cc1	6	.	-13	4	-2	1	.	.
CC1=CC(=C(C#N)C#N)c2ccccc2N1C	-5	-14	6	-6	6	-4	.	.
CC(C)n1c(=O)c2ccccc2n1CC(=O)N1CCOCC1	.	.	-2	.	.	.	.	.
CC(=O)Nc1ccc2cc3ccc(NC(C)=O)cc3nc2c1	63*	105*	6	60*	-36*	-3	156*	195*
COC(=O)C(Cc1ccccc1)NC(=O)C(CC(C)C)NC(=O)OC(C)(C)C (stereo not given)	3	7	6	4	-4	2	.	.
CC(C)OCCCn1c(=N)c(C(N)=S)cc2c(=O)n3ccccc3nc21	82*	37	-33	83*	-18	11	70*	86*

High-throughput results: PubChem, several laboratories
